# From PubChem BioAssay
# A549 viability = counter-screen for Nrf2 inhibitors: cytotoxicity in A549 cells | A549 ARE-Fluc cells, CellTiter-Fluor viability, 18-24 h | Potency, µM (series often up to 46 µM), for the others: at the top dose activity change, negative = cytotoxicity, usual class: inhibitors | actives 0.16% (n = 390,000) | AID 504648; also: % is scaled to controls: 0 for no effect and ±100 for the full control effect
#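 A549 ARE_Fluc cells in 5% FBS OPTI-MEM were exposed to compounds in concentration-response for 18-24 h at 37 deg C. Viability was read by CellTiter-Fluor fluorescence (Ex 405/Em 525) after 30 min, before the luciferase read.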
# Nrf2 inh = inhibitors of Nrf2 signaling; A549 ARE-Fluc reporter, luciferase luminescence, 18-24 h; Potency, µM (titrated, usually from 46 µM), for the others: at the top dose activity change, negative = inhibition, usual class: inhibitors; actives 2.1% (n = 360,000); also: % is scaled to controls: 0 for no effect and ±100 for the full control effect; nearly all actives have a fitted effect of over 60% in size
#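 Two sequential reads on A549 ARE_Fluc cells exposed to compound for 18-24 h: a CellTiter-Fluor fluorescence read for viability, then a luciferase luminescence read for Nrf2/ARE activity.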
# HepG2 tox = kills HepG2 cells in TGF-b inhibitor counter-screen. Potency, µM (titrated, usually from 46.1 µM), inactives show at the highest dose activity change, negative = cytotoxicity, most hits filed as cytotoxic. actives 0.76% (n = 410,000). HepG2 CAGA-GFP viability, ATP luminescence, 18 h
#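 CellTiter-Glo luminescence gave cytotoxicity after 18 hours at 37 degrees C. The cells were HepG2 CAGA-GFP in 1% FBS DMEM, stimulated with 500 pg/mL TGF-beta after compound addition. %Activity was normalised to no-cell wells (complete cell-killing) and DMSO (no toxicity), and curves were fitted and classified.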
# ATXN2 expr inh = reduces ATXN2 reporter expression in HEK-293 cells. HEK-293 ATXN2-luciferase reporter, luminescence, 24 h. Potency, µM (doses to about 57 µM), for inactives: at the top dose activity change, negative = inhibition, most hits filed as inhibitors. actives 0.72% (n = 360,000). AID 1745845; also: % is scaled to controls: 0 for no effect and ±100 for the full control effect; nearly all actives have a fitted effect of over 55% in size
#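 qHTS (up to 57 uM final) was run with 24 h compound exposure of reporter cells at 37 °C. Each well was multiplexed: SteadyGlo luminescence measured ATXN2-luciferase expression after a fluorogenic Gly-Phe-AFC viability readout (25 uM final).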
# TGFb inhibitor = TGF-b pathway inhibition. HepG2 CAGA-GFP TGF-b/SMAD3 reporter, GFP fluorescence, 18 h; TGF-beta stimulated, 500 pg/mL final. actives 1.2% (n = 410,000). Potency, µM (doses to about 46.1 µM), inactives show top-dose activity, negative = inhibition, hits mostly inhibitors. AID 588855; also: % is scaled to controls: 0 for no effect and ±100 for the full control effect; nearly all actives have a fitted effect of over 65% in size
#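 TGF-beta reporter screen: HEPG2 CAGA-GFP, 1% FBS, 500 pg/mL TGF-beta final, 18 h; per-cell GFP summed per well; curves fitted and categorized by class.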
# ATXN viability = cell viability loss in ATXN counter-screen | actives 0.49% (n = 400,000) | S2 cells (HEK-293 line with an ATXN2-luciferase reporter) viability, CellTiter-Fluor protease fluorescence, 24 h | Potency, µM (top dose mostly 56.7 µM), hits mostly cytotoxic; also: nearly all actives have a fitted effect of over 40% in size
# Numbers without * were called inactive; i = inactive; u = inconclusive; x = no result shown; ! = not active in a repeat; [ ] = dose if it differs, or a comment. Only some compounds are listed: those with a hit (about 3.8% of all), similar ones and a draw of the others. Calls follow the shape of the dose curve; as a rule, active = well fitted curve in the direction sought with a large enough effect; inconclusive = small, poorly fitted or top-dose-only effect, or another doubt; inactive = no such curve, though single readings can be large; an effect the other way counts as inactive or inconclusive. Potency is read from the fitted curve at half-maximal effect.
SMILES,A549 viability,Nrf2 inh,HepG2 tox,ATXN2 expr inh,TGFb inhibitor,ATXN viability
COc1cccc(NC(=O)Nc2cccn(Cc3ccccc3)c2=O)c1,-27.8%,11.6µM*,-5.4%,13.7%,-16.5%,i
CSc1ncc(C(=O)N2CCN(c3cccc(Cl)c3)CC2)c(C)n1,2.7%,-5.3%,-35.4%,-30.5%,u,i
CN(C)CCCn1c2c3ccccc3ccc2c2oc(=O)c3ccccc3c21,-9.1%,u,10µM*!,u,8.91µM*,u
CC1Cc2ccccc2N1C(=O)CCS(=O)(=O)c1ccc2c(c1)NC(=O)CS2 (centres undefined),-2.4%,8.8%,-2.7%,4.8%,-0.1%,i
Cc1oc2ncn(CC(C)C)c(=O)c2c1C(=O)NCCCN1CCC(C)CC1,12.0%,32.4%,-0.2%,-10.8%,6.2%,i
CCN(CC)S(=O)(=O)c1ccc(NC(=O)CSc2cccc[n+]2[O-])cc1,1.8%,3.7%,10µM*,3.5%,12.8%,i
CCCCN(C)C(=O)c1ccc(Nc2nc(C(N)Cc3ccc(C(F)(F)F)cc3)cs2)nc1 (centres undefined),x,x,11.2µM*,-1.1%,u,31.6µM*
COCC(C)NC(=O)CCS(=O)(=O)c1nc(-c2ccc(OC)cc2)cc(C(F)(F)F)n1 (centres undefined),-1.8%,-10.8%,-109.6%,u,11.2µM*,u
CCN1/C(=C/C=C/C=C/c2sc3ccccc3[n+]2CC)Sc2ccccc21,x,x,-23.1%,x,7.08µM*,x
Cc1cc(C)c(S(=O)(=O)/N=C2\C=C(NS(=O)(=O)c3ccccc3)C(=O)c3ccccc32)c(C)c1,-3.4%,5.6%,-0.2%,-5.2%,-1.0%,u
CCS(=O)(=O)c1cccc(-c2cc(C(=O)NC3CCN(C)CC3)c(C)c3[nH]c4ncc(C)cc4c23)c1,x,x,x,1.93µM*,x,x
C=C1CC(COc2ccc3c(C)c(Cl)c(=O)oc3c2)(c2ccccc2)OC1=O (centres undefined),u,u,-99.0%,u,u,x
Cc1cccc(Oc2ccccc2NC(=O)CSCC(=O)Nc2cc(C)on2)c1,-21.2%,u,-24.5%,19.9%,0.0%,i
CC(C)(C)c1ccc(OCCCCCCN2CCNCC2)cc1,-12.1%,5.5%,-173.2%,u,u,u
COc1ccc(CN2CC[C@H]3C=CC[C@@H](C(=O)Nc4ccc(Cl)c(C(F)(F)F)c4)[C@H]3C2=O)cc1OC,-13.3%,-28.3%,-13.8%,-18.8%,11.2µM*!,u
O=C(CSc1nc2ccc([N+](=O)[O-])cc2[nH]1)NC1CCCCCC1,u,13µM*,-17.7%,-37.4%,u,u
C=CC(=O)N1C/C(=C/c2ccc(F)cc2)C(=O)/C(=C\c2ccc(F)cc2)C1,u,u,20µM*,5.62µM*,u,7.08µM*
CC(=O)N1c2ccc(S(=O)(=O)NCC3CCC(C(=O)NCCC(C)C)CC3)cc2CC1C (centres undefined),10.3%,-15.9%,-23.2%,x,1.4%,x
Cc1ccc(Cl)cc1N1CCN(C(=O)CN(C2CCCCC2)S(C)(=O)=O)CC1,-10.2%,18.4µM*,-12.8%,-24.0%,0.0%,i
CCc1nn(CC(=O)NCCC(C)C)c(=O)c2cc3occc3n12,-3.9%,9.9%,5.7%,7.5%,-4.3%,i
Cc1ccc(-c2csc(NC(=O)CCNC(=O)c3ccccc3Cl)n2)cc1,-5.6%,23.1µM*,-21.5%,x,u,u
CCn1c(=O)c(=O)[nH]c2cc(C(=O)NC(C)c3ccc(S(N)(=O)=O)cc3)ccc21 (centres undefined),-0.8%,10.8%,-9.5%,-20.6%,28.3%,i
O=C(NCc1cn(-c2ccccc2)nc1-c1ccc(F)cc1)c1cccc([N+](=O)[O-])c1,-15.7%,u,16.0%,5.9%[11.3 µM],-24.1%,i
Nc1ccc(CC(N)c2csc(Nc3nncc4ccccc34)n2)cc1 (centres undefined),x,x,-30.3%,-24.2%,u,i
Cc1ccc(S(=O)(=O)Nc2ccc(C(=O)N3CCN(c4ccccc4O)CC3)cc2)cc1[N+](=O)[O-],-26.5%,14.6µM*,-1.0%,-2.9%,2.2%,i
SMILES,A549 viability,Nrf2 inh,HepG2 tox,ATXN2 expr inh,TGFb inhibitor,ATXN viability
O=C(Nc1ccc2nc3n(c(=O)c2c1)CCCCC3)c1cc([N+](=O)[O-])ccc1F,-7.1%,u,12.6µM*,u,u,x
Cc1ccc(-n2nnnc2SCC(=O)N2CCc3ccccc3C2)c(C)c1,-8.3%,16.4µM*,-12.5%,-7.6%,-9.9%,i
CCOC(=O)c1ccc(N2C(=O)c3[nH]nc(-c4ccc(OC)cc4)c3C2c2ccc(C)cc2)cc1 (centres undefined),-25.2%,u,-46.5%,u,25.1µM*,u
CN(C)CCCN(C(=O)CCc1ccccc1)c1nc2ccc(F)cc2s1,-4.7%,11.0%,-40.0%,0.5%,0.0%,i
COc1ccc(NC(=O)C#Cc2ccccc2)cc1OC,-7.6%,8.2µM*,1.7%,1.5%,-28.0%,i
COc1ccc2c(c1)c1c(c(=O)n(Cc3ccccc3)c(=O)n1Cc1ccccc1Cl)n2C,5.4%,u,0.0%,15.6%,-5.0%,i
CCC(=O)N1CCN(c2ccc(NC(=O)COc3ccc(C)cc3C)cc2)CC1,-7.0%,u,2.2%,-35.0%,-3.4%,u
CN1CCN(C(CNC(=O)c2ccc(Br)o2)c2ccc(F)cc2)CC1 (centres undefined),0.1%,-0.6%,5.5%,4.0%,4.7%,i
CCCC(=O)N1CCN(c2ccc(NC(=S)NC(=O)c3cccc(C)c3)cc2)CC1,-29.1%,14.6µM*,9.5%,u,0.0%,u
O=[N+]([O-])c1ccc(-[n+]2ccc3ccccc3c2)c([N+](=O)[O-])c1,u,4.8%,12.6µM*,u,5.01µM*,11.2µM*
COc1ccccc1NC(=O)Cc1csc(NC(=S)Nc2ccccc2)n1,18.4µM*,20.6µM*,-37.3%,-12.6%,14.1µM*,u
CSc1nnc(NC(=O)c2nc(S(=O)(=O)Cc3ccccc3)ncc2Cl)s1,-28.3%,u,-157.5%,u,u,x
O=c1[nH]nc(SCc2ccccc2Cl)n1-c1ccc2c(c1)OCCO2,-15.2%,4.3%,-1.9%,7.1%,-4.6%,i
CC1(C(=O)Nc2nccs2)CCN1C(=O)CC(c1ccccc1)c1ccccc1 (centres undefined),x,x,-10.8%,-7.0%,-25.3%,i
Cc1ccc(/C=C/C(=O)c2ccc([N+](=O)[O-])o2)cc1,-8.9%,2.2%,-19.4%,u,7.94µM*,8.91µM*
COc1ccc(CNC(=O)Nc2nc(C(N)c3ccccc3)cs2)cc1 (centres undefined),x,x,-17.0%,-19.7%,-1.2%,i
COc1ccc(CNCC(O)(c2ccc(Cl)cc2)c2ccc(Cl)cc2)cc1,-0.8%,-20.5%,10µM*,u,0.0%,u
CCCSc1nsc(NC(=O)C(c2ccccc2)c2ccccc2)n1,u,u,6.31µM*,u,17.8µM*,i
